Data reported in PubChem BioAssay (NCI).
Compounds without any hit were thinned out: in the full panel of roughly 79,000, 15% have a hit. No stated cut-off is given here; in the data, active means growth inhibition above about 70%; inactive means the rest.

What was measured:
[1] = NCI Yeast Anticancer Drug Screen. Data for the rad50 strain (AID 155);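 further: 0% = growth of vehicle-only cultures of the same strain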; details: S. cerevisiae rad50 strain growth inhibition; at 50.0 µM; hits give high values
Outline: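 Vehicle-treated cultures provide the reference for the growth inhibition reported for compound-exposed, repair-deficient yeast.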

[2] = NCI Yeast Anticancer Drug Screen. Data for the mec2-1 strain (AID 157); details: S. cerevisiae mec2-1 strain, at 50.0 µM, hits give high values
Outline: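 Vehicle-treated cultures served as reference for growth inhibition of compound-exposed mec2-1 yeast.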

[3] = NCI Yeast Anticancer Drug Screen. Data for the sgs1 mgt1 strain (AID 161);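 further: 0% = growth of cultures given vehicle only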; details: S. cerevisiae sgs1 mgt1 strain, at 50.0 µM, hits give high values
Outline: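 Mutant yeast exposed to compound; growth scored against vehicle-only wells.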

[4] = NCI Yeast Anticancer Drug Screen. Data for the cln2 rad14 strain (AID 165);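 further: 0% = growth equal to vehicle treated cultures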; details: S. cerevisiae cln2 rad14 strain, at 50.0 µM, hits give high values
Outline: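 Each compound was tested on cln2 rad14 yeast. Inhibition of growth was calculated against vehicle-exposed controls.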

[5] = NCI Yeast Anticancer Drug Screen. Data for the bub3 strain (AID 167); details: S. cerevisiae bub3 mutant strain, at 50.0 µM, hits give high values
Outline: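 Mutant yeast screening strain plus compound; vehicle-treated cultures serve as the 0% inhibition reference.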

[6] = NCI Yeast Anticancer Drug Screen. Data for the mlh1 rad18 strain (AID 175); details: S. cerevisiae mlh1 rad18 strain growth inhibition; at 50.0 µM; hits give high values
Outline: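 Vehicle-treated cultures served as the reference for growth inhibition in a yeast strain carrying DNA damage repair alterations exposed to each compound.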

Measured: growth inhibition

Nc1ccc(O)c(N=Nc2ccc(S(N)(=O)=O)cc2)c1
inactive: [1] 6% | [2] 0.1% | [3] 13.6% | [4] -1.1% | [5] 18.1% | [6] 10.1%

Cn1c(=O)c2[nH]c(=S)n(C)c2n(C)c1=O
inactive: [1] 31.8% | [2] -8.35% | [3] -2% | [4] 11.2% | [5] -13.6% | [6] 15.5%

CC1=CCC(C(C)(C)OCCCO)CC1 (stereo not drawn)
inactive: [1] 15.8% | [2] 14% | [3] -17.6% | [4] 10.7% | [5] 4.4% | [6] 22%

COc1c2c(cc3occ(-c4ccc(CC=C(C)C)cc4)c(=O)c13)OC(C)(C)C=C2
inactive: [1] -3.8% | [2] -11.6% | [3] -3% | [4] -24.8% | [5] -12.4% | [6] -35.5%

CN(C)c1ccc(/C=C2\Cc3ccccc3C2=O)cc1Br
inactive: [1] 19.6% | [2] -8% | [3] 1.45% | [4] 0.95% | [5] -8.55% | [6] 12.4%

O/N=C1/CC2(N3CCOCC3)C3CC/C(=N\O)C2CC1(Cc1ccccc1)C3 (stereo not drawn)
inactive: [1] 2.75% | [2] 0.25% | [3] 17.1% | [4] 27.7% | [5] -11.2% | [6] -10%

COc1ccc(NC(=O)Oc2cccc(NC(C)=O)c2)c(OC)c1
inactive: [1] 13.8% | [2] 8.7% | [3] 10.1% | [4] 4.35% | [5] 12.4% | [6] 8.65%

Cc1nccc2scc(S(=O)(=O)O)c12
inactive: [1] 22.6% | [2] 10.5% | [3] 12.1% | [4] -12.8% | [5] -13.7% | [6] 22.7%

COc1ccccc1NC(=O)C1=C(C)NC(C)=C(C(=O)Nc2ccccc2OC)C1C1=CC=COC1
inactive: [1] -30.4% | [2] -12.8% | [3] -25.9% | [4] -1.1% | [5] 13.1% | [6] -15.5%

CN(/N=C/C=N/N(C)C1=NCCCN1)C1=NCCCN1
inactive: [1] -0.95% | [2] 1.15% | [3] 3.8% | [4] 9.1% | [5] 13.2% | [6] -6.35%

c1ccc(-c2ccc3c(c2)NCCN3)cc1
inactive: [1] -3% | [2] 9.35% | [3] -13.6% | [4] -4.35% | [5] 7.25% | [6] 21.4%

N#C/C(=C\c1ccccn1)c1nc(-c2ccc(Cl)cc2)cs1
inactive: [1] -9.6% | [2] -27.9% | [3] -12.7% | [4] -0.1% | [5] 0.5% | [6] -14.6%

CCOc1ccc2c(c1)C(C)(C)CCC2(C)C
inactive: [1] 3.55% | [2] -7.75% | [3] -5.9% | [4] -38.5% | [5] 1.4% | [6] 6.05%

c1ccc(CCC2OCC(c3ccccc3)O2)cc1 (stereo not drawn)
inactive: [1] -21.9% | [2] 18.6% | [3] -3.2% | [4] -35.9% | [5] 58.8% | [6] -2.05%

CC(=O)OCC1OC(OC(C)=O)C(NC(=O)c2ccc(Br)cc2)C(OC(C)=O)C1OC(C)=O (stereo not drawn)
inactive: [1] 42.1% | [2] 19.4% | [3] 39.5% | [4] 19.6% | [5] -1.1% | [6] 31.8%

O=c1[nH]cnc2ncnn12
inactive: [1] 20% | [2] 4.2% | [3] 9.65% | [4] 19.2% | [5] 21% | [6] 16.4%

COc1ccc2c(c1)C(=O)[C@@](Nc1ccc(C=O)cc1)(OC)[C@@](OC)(c1ccc([N+](=O)[O-])cc1)O2
inactive: [1] 9.3% | [2] -3.05% | [3] 29.9% | [4] 2.3% | [5] -9.45% | [6] 12.4%

O=C1NC(c2ccccc2Cl)Nc2ccccc21 (stereo not drawn)
inactive: [1] -1.1% | [2] 4.1% | [3] 5.65% | [4] -32.1% | [5] 5.45% | [6] -27.1%

CC(=O)N(C)Nc1ccccc1
inactive: [1] 2.45% | [2] -10.7% | [3] 17.9% | [4] -7.4% | [5] 19.7% | [6] -17.6%

c1ccc(P(CCCP(c2ccccc2)c2ccccc2)c2ccccc2)cc1
inactive: [1] -15.7% | [2] 21.4% | [3] -24.6% | [4] 38.4% | [5] -0.05% | [6] -15.8%

O=C(Nc1ccccc1[N+](=O)[O-])OCc1ccccc1
inactive: [1] -10.7% | [2] 10.4% | [3] 13.5% | [4] 10.1% | [5] 1.6% | [6] 8.2%

CCOC(=O)c1c(C)c2c(n1C)CCC(C(=O)OCC)C2=O (stereo not drawn)
inactive: [1] -3.15% | [2] 9.4% | [3] 10.3% | [4] 11.4% | [5] 4.6% | [6] 0.45%

CCc1cnccc1C
inactive: [1] 10.3% | [2] -14.9% | [3] -19.1% | [4] 6.25% | [5] 6.45% | [6] -9.75%
